Source: PubChem (several laboratories)
Peg3 prom inh – Peg3 promoter-driven luciferase inhibitors, primary screen, cell-based, HeLa, luciferase luminescence; HeLa PEG-Prom luciferase reporter, overnight; inhibition, % at 20 µM; actives 1.7% (n = 360,000);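 active = inhibition of at least 50% at 20 µM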
EBV LMP1 NFkB – EBV LMP1-driven NF-kappaB luciferase reporter inhibitors, primary screen, cell-based, luminescence, single point; LMP1-induced NF-kappaB luciferase reporter cells; inhibition, % at 12.5 µM; actives 0.69% (n = 350,000); in the data active = inhibition above about 41%
Shn3 3UTR inh – reduction of Shn3 3'UTR firefly luciferase signal, primary screen, Schnurri-3 inhibitor project, cell-based, Clone20 osteoblasts, set 2; Clone20 osteoblast Shn3 3'UTR firefly luciferase, 24 h; inhibition, % at 12.5 µM; actives 0.52% (n = 360,000); AID 588674, 2011;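 active = mean inhibition of at least 75% with every replicate also reaching 75%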
KKLEB tox – cytotoxicity in KKLEB CF airway cells, primary screen, cytotoxicity control for CF NF-kB inhibitor project, cell-based, uHTS, fluorescence assay plates; actives 0.36% (n = 360,000); KKLEB CF airway cells viability, ATPlite luminescence, overnight; stronger effect = lower value; cells stimulated with P. aeruginosa culture filtrate; activity change (cytotoxicity), % at 5 µM;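 active = corrected activity change at or below -50% at 5 µM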
CF NFkB block – inhibitors of PAF-induced NF-kB signaling, primary screen, cell-based, GFP fluorescence, uHTS | KKLEB NF-kB-GFP reporter, GFP fluorescence overnight | inhibition, % at 5 µM | actives 0.86% (n = 360,000);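 active = at least 50% inhibition at 5 µM, scaled per plate between neutral and stimulator controls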;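 also: PAF is a Pseudomonas aeruginosa culture filtrate used as stimulus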
HIF-2a block – HIF-2a reporter inhibitors, primary screen, luminescence, 786-0 RCC cells. 786-0 RCC cells HIF-2a reporter, luciferase luminescence, overnight. AID 624352, 2012. actives 0.72% (n = 360,000). inhibition, % at 18.8 µM;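 active = inhibition of the luminescence signal of 40% or more relative to plate controls, in a single-dose primary screen at 18.75 µM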
Each line names hits and unclear results; the compound was inactive in the other large screens. The list is not random: actives were taken first. Their share in the collection is about 2.9%.

CC(C)c1ccccc1-n1c(SCC(=O)N2CCc3ccccc3C2)nc2ccccc2c1=O	Shn3 3UTR inh 95.7
CCOC(=O)c1c(S(=O)(=O)N2CCC(C)CC2)c(C)n(C)c1C	none
CC(=O)Nc1ccc(N2CCOCC2)c(S(=O)(=O)Nc2ccccc2Cl)c1	none
COc1ccc(NC(=S)NC(NC(=O)c2cccc(Cl)c2)C(Cl)(Cl)Cl)c([N+](=O)[O-])c1 (centres undefined)	none
CCCCCCC(=O)N(O)C1CC(=O)N(c2ccc(Br)cc2)C1=O (centres undefined)	EBV LMP1 NFkB 43
CCCCCCc1cc2cc(S(=O)(=O)c3ccc(F)c(Cl)c3)c(=O)oc2cc1O	KKLEB tox -72, CF NFkB block 60
CCc1nc2c(OCCC3CCCCC3)cccn2c1N(C=O)Cc1ccccc1	Peg3 prom inh 66 (no result: EBV LMP1 NFkB)
COc1ccc(N2CCN(Cc3cc(=O)oc4cc(-c5ccccc5)c(O)cc34)CC2)cc1	Peg3 prom inh 70
O=c1c(Br)ccc(Br)cc1Br	Peg3 prom inh 95, Shn3 3UTR inh 97, KKLEB tox -94, CF NFkB block 91, HIF-2a block 89
CCN(CC)CCCN=C1N[C@@H](c2cccc(C(F)(F)F)c2)C(C(=O)OC)=C(C)N1CC	Peg3 prom inh 51
C[C@@H]1COc2cc(N(C)CCO)ccc2S(=O)(=O)N1	none (no result: Peg3 prom inh, EBV LMP1 NFkB, Shn3 3UTR inh, KKLEB tox, CF NFkB block)
C/C=C(\C)C(=O)OC1[C@H](OC(C)=O)C2(CO)C(CC1(C)C)C1=CCC3C4(C)CCC(O[C@@H]5O[C@H](C(=O)O)[C@@H](O[C@@H]6O[C@H](CO)[C@@H](O)[C@H](O)[C@H]6O)[C@H](O)[C@H]5O[C@H]5O[C@H](CO)[C@@H](O)[C@H](O)[C@H]5O)[C@](C)(CO)C4CCC3(C)[C@]1(C)C[C@H]2O (some centres undefined)	Peg3 prom inh 105, KKLEB tox -89, CF NFkB block 91, HIF-2a block 93
Cc1ccc(S(=O)(=O)Nc2cccc(C(=O)N3CCOCC3)c2)c(C)c1NS(C)(=O)=O	none
COc1ccc(-c2ncncc2-c2csc(C)n2)c(O)c1OC	none
CCOC(=O)c1[nH]c(C)c(C(=O)Nc2cc(OC)ccc2OC)c1C	none
COc1cc(NC(=O)C2CC(c3ccccc3Cl)=NO2)cc(OC)c1OC (centres undefined)	none
O=[N+]([O-])c1cccc(-c2nnn(C34CC5CC(CC(C5)C3)C4)n2)c1	none
COC(=O)c1ccc(CNC(=O)C2CCC(=O)N(CCc3ccccc3)C2)cc1 (centres undefined)	none
CC(C)NCC(O)COc1cccc2[nH]ccc12 (centres undefined)	none
Cc1oc(/N=C/c2ccc(O)cc2O)c(C#N)c1C	none
CCOC(=O)c1c(N2C(=O)C=CC2=O)sc(C)c1C	Peg3 prom inh 105, HIF-2a block 47
Nc1cc(=O)[nH]c(SCCSc2cc(Cl)ccc2Cl)n1	Peg3 prom inh 54, EBV LMP1 NFkB 51
CN(C)c1ccc(NC(=O)COC(=O)c2cc(=O)c3ccccc3o2)cc1	none
COc1cc(CNc2ncnc3c2[nH]c2ccc(C)cc23)cc(OC)c1	none
Cc1ccc(Cn2ccsc2=NC(=O)COC(=O)c2ccc(NC(=O)CC#N)cc2)cc1	none
O=[N+]([O-])c1cc(-c2nnc(Nc3ccc(O)cc3)c3ccccc23)ccc1N1CCOCC1	Peg3 prom inh 52
COc1cccc(-c2sc3ccccc3c2-c2ccc(OCCN3CCCCC3)cc2)c1	Peg3 prom inh 83.9
C=CC[C@H](CC(=O)NCCO)C(=O)N[C@H](COC(=O)[C@@H](CC=C)Cc1ccc(F)cc1)c1ccccc1	none
CCCCC(NC(=O)Cc1c(C)c2cc3c4c(oc3c(C)c2oc1=O)CCCC4)C(=O)O (centres undefined)	none
COc1cccc(-c2nc3c(c(SCC(=O)N4CCOCC4)n2)Cc2c(CO)cnc(C)c2O3)c1	Peg3 prom inh 59
O=C1NC(=S)S/C1=C\c1cc2ccccc2nc1N1CCCCC1	CF NFkB block 55 (no result: Shn3 3UTR inh)
CC(C)(C)c1ccccc1NC(=O)Nc1nc(C(N)Cc2ccc(F)cc2)cs1 (centres undefined)	Peg3 prom inh 98 (no result: EBV LMP1 NFkB)
COc1ccccc1CNC(=O)Nc1nc(C(N)CCc2ccccc2)cs1 (centres undefined)	Peg3 prom inh 97 (no result: EBV LMP1 NFkB)
O=C1OCCC1Sc1nnc(-c2ccc(Br)cc2)o1 (centres undefined)	HIF-2a block 47
CC(=O)OCC(=O)[C@@]1(O)CC[C@H]2[C@@H]3CCC4=CC(=O)C=C[C@]4(C)[C@H]3[C@@H](O)C[C@@]21C	CF NFkB block 80
